# Experimental data as given in the OligoGym collection.
# Target: ARL8B
# Assay: pooled miR-30 sensor sort-seq; sequence = guide strand
# Conditions: shRNA
# Note: reference of the scale not given here.
row,Sequence,sensor-assay potency score (higher = more potent)
1,TAATTCTAGGATTATAGCCAAG,-1.33
2,TAAACAATAGCATTGACTCCTC,-0.391
3,TTTATCTAGAAGATTATGTAGC,0.313
4,TGTGATATCTATATTATCCTTT,0.458
5,TTTCCAAGCACTAGCACTGGAA,-1.03
6,TTACCTTTAGTTACCTTCCTCA,0.244
7,TTTCACGATCTGCAGCATCTAT,-0.778
8,TTTCTCTATCCTGAATAGCAGA,-1.1
9,TTTCGGGAAGCTTCTATCTTTT,-1.11
10,TTGAATAGCAGCAAATTTCTCT,0.213
11,TATCTTCACTGAATTGACCTGA,0.755
12,TATCATGTAAACAATAGCATTG,-1.05

# Target: ARPC1A
# Assay: as above
# Conditions: shRNA
row,Sequence,sensor-assay potency score (higher = more potent)
1,TTTGGAATATCTAACTTGGAGA,-0.835
2,TTGGCTTCCAAACACCATCTTT,-0.586
3,TCTGAGACAAATGACACACTTA,0.156
4,TTTTGGAATATCTAACTTGGAG,-0.944
5,TGAAGTCACATGATCCTGCTGC,0.622
6,TATTCAAACAAAACCACACGGC,-0.11
7,ATTTGAAGTCACATGATCCTGC,0.383
8,TATAGATGTGCACTTCGTGATT,-0.958
9,AAATTTGCGACAATCTTGCTTG,-0.036
10,TAACAAACAGAAATGAGTCGTG,0.708
11,TTGAGTGATGCTATTCTGGTGC,0.522
12,TTTAATGTGCTTGCTCACCCAC,-0.282
